The record followed here is PubChem BioAssay AID2796 (The Scripps Research Institute Molecular Screening Center, 2010).

Molecules are shown by their SMILES. Screen size: about 320,000 compounds; about 8,000 (2.5%) were called active. Many of the other results were omitted from the sample, so actives are more common in it than they were. A number with no mark means an inactive call. Rule as the data show it: active = activation above about 47%; inactive = the rest.

Chain of Aryl hydrocarbon receptor (Homo sapiens) (P35869 whole entry, looked up): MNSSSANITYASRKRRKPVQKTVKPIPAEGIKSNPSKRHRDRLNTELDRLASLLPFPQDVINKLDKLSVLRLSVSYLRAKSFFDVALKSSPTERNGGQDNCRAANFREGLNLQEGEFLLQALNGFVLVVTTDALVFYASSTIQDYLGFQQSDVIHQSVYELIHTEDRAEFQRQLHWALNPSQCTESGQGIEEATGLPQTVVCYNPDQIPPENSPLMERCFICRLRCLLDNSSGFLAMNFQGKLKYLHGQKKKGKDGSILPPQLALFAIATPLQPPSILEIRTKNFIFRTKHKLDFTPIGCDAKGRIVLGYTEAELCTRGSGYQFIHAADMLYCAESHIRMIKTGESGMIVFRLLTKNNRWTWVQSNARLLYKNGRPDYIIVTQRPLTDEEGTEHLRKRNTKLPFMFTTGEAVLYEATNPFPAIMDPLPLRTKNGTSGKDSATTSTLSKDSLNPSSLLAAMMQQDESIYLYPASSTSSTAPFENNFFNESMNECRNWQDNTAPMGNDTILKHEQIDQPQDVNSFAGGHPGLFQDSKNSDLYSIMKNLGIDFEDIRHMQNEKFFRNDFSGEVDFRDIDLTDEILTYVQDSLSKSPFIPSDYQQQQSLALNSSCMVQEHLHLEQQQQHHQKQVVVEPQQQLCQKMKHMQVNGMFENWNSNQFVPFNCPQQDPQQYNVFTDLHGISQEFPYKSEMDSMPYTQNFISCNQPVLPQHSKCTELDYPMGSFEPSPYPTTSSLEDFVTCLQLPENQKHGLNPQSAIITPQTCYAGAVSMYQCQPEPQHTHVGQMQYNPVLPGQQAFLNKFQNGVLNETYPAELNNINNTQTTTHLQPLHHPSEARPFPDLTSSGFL

The assay addresses Aryl hydrocarbon receptor (Homo sapiens) (UniProt P35869). Description: AHR activators, primary screen, cell-based, luminescence, luciferase reporter, human (AID 2796).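 Also: 0% = vehicle wells and 100% = reference agonist.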 The note with it: AHR-responsive luciferase reporter cells, at 5 µM, active compounds read high.
`O=C(NC(=S)Nc1ccc(Br)cc1F)C1CCCCC1`: the activation is -1.21%.
As for `O=C1/C(=C/c2ccc3c(c2)OCO3)CCC/C1=C\c1ccc2c(c1)OCO2`, the activation was 72.7% (active).
On to `O=C(Nc1ccc(Br)c2cccnc12)c1ccc(Cn2cc([N+](=O)[O-])cn2)o1`, for which the activation is 52% (active).
On to `CC(=O)Nc1ccc(NC(=O)CSc2nnc(COc3ccccc3C)n2CC2CCCO2)cc1` (centres undefined), for which the activation was 1.11%.
On to `O=C(CCN1C(=O)c2ccccc2C1=O)NCCCn1ccnc1`, for which the activation is 6.16%.
With `NC(=S)N/N=C/c1coc2cc(Cl)ccc2c1=O` the figure was 60.2% (active); with `Cc1ccc(F)cc1NC(=O)N1CCCN(c2ccc(C(F)(F)F)cn2)CC1`, -3.14%.
With `COc1cc(/C=C2/C(=O)ON=C2C)ccc1OCc1ccccc1F` the figure was 0.62%.
In the case of `CC1CCc2c(c3ccccc3[nH]c2=O)O1` (centres undefined), the activation was 45.7%.
With `CCCn1nnc2sc3c(c2c1=O)CCC(C)C3` (centres undefined) the figure was -0.09%; with `COc1ccc2c(C)cc(SCC(=O)NCC3CCCO3)nc2c1` (centres undefined), 17.6%.
Turning to `Fc1ccccc1/C=N/n1c(-c2cccnc2)n[nH]c1=S`, the activation is 5.29%.
For `Cc1c(-c2ccccc2)n[nH]c1C(=O)N=Nc1c(O)[nH]c2ccccc12`, the activation was -6.16%.
With `OCCNc1nc(Nc2ccc(Cl)c(Cl)c2)nc2ccccc12` the figure was 124% (active).
Turning to `CCn1c(=O)cc(SCC(=O)NCc2ccc3c(c2)OCO3)c2ccccc21`, the activation was 6.43%.
As for `CCc1ccc2nc3sc(C(=O)Nc4nnc(CC)s4)c(N)c3cc2c1`, the activation is 0.59%.
For the compound `Cc1ccc(Nc2nc(N3CCOCC3)nc(N3CCOCC3)n2)cc1Cl`, the activation is 12.7%.
With `CCC(C)NC(=O)C1CCC(=O)N1Cc1ccc(C)cc1` (centres undefined) the figure was 4.04%; with `O=C(Nc1ccc2ccccc2c1)Nc1ccc2snnc2c1`, 7.08%.
With `O=C(NNC(=O)c1cc2c(s1)CCCC2)c1ccccc1`, the activation was 4.72%.
With `Cc1cc(=O)oc2ccc(OCC(=O)O)cc12` the figure was -5.16%; with `Cc1cccc(N=C2NN=C(c3c[nH]c4ccccc34)CS2)c1`, 99.4% (active).
As to `Cc1nn(C)c(Cl)c1CN1CCC(Oc2ccc(C(=O)N3CCCC3)cc2)CC1`, the activation was -2.1%.
On to `CC(C)c1ccc(C2C(C#N)=C(N)Oc3c2oc(CO)cc3=O)cc1` (centres undefined), for which the activation is 1.15%.
`COc1ccccc1OCc1nc2ccccc2s1`: the activation is 45.1%.
Consider `Nc1nc(O)c(CC(=O)O)s1`, for which the activation is 1.52%.
With `C=CCn1cc(Cl)cc(C(=O)Nc2ccccc2)c1=O` the figure was 50.9% (active); with `O=C(CC1NCCNC1=O)Nc1ccc(Oc2ccccc2)cc1` (centres undefined), 5.88%; with `CN(CC(=O)NCc1ccncc1)S(=O)(=O)c1ccc(Br)cc1`, 5.25%.
Regarding `CCc1nc2sc(C(=O)O)c(N)c2c2c1CCCC2`, the activation was 0.64%.
With `Cn1c(=O)c2c(SCC(=O)N3CCOCC3)nc(C3CC3)nc2n(C)c1=O` the figure was 7.71%.
With `COc1ccc(CCNc2cc(C)nc3c(-c4ccc(Cl)cc4)c(C)nn23)cc1OC` the figure was 31.2%.
For the compound `Cc1nn(-c2ccccc2)c(C)c1/C=N/NC(=O)CSc1nc2ccccc2c(=O)n1-c1ccccc1`, the activation was 1.64%.
With `COc1ccc2nc(Nc3nc4cc5c(cc4s3)OCCO5)sc2c1` the figure was 53.1% (active); with `CCOC(=O)c1cccc(NC(=O)c2ccc(F)cc2F)c1`, 5.88%.
On to `Brc1ccc(-c2csc(N/N=C/c3cccnc3)n2)cc1`, for which the activation is -4.57%.
Turning to `CCOP(=O)(OCC)C(Nc1ccc([N+](=O)[O-])cc1)c1ccc(Cl)cc1` (centres undefined), the activation was 0.69%.
`O=C(NC1CC1)C(Cc1ccccc1)NS(=O)(=O)c1ccccc1F` (centres undefined): the activation is 3.6%.
Take `NC(=O)C1=C[C@H](c2csc3ccccc23)C[C@H](OCc2ccc(CO)cc2)O1`: the activation is 0.39%.
With `O=C(CN(Cc1ccc(Br)cc1)S(=O)(=O)c1ccccc1)NCc1ccncc1` the figure was 1.87%.
With `c1cnc(N2CCN(c3ccc4ccccc4n3)CC2)nc1` the figure was 120% (active); with `Cn1c2ccccc2c2c(C(=O)N3CCN(c4ccc(F)cc4)CC3)cn(C3CCCC3)c(=O)c21`, 12.2%; with `CCOC(=O)CNC(=O)N1c2ccccc2Sc2ccccc21`, -1.17%.
With `C/C(=N\Nc1nc2ccccc2[nH]1)c1cccs1` the figure was 43.1%.
With `O=S(=O)(Nc1ncccn1)c1ccc(NS(=O)(=O)c2cccc(Cl)c2Cl)cc1`, the activation was 0.76%.
In the case of `C[C@H]1CN([C@@H](C)CO)C(=O)Cc2cc(NC(=O)Cc3ccccc3)ccc2O[C@H]1CN(C)S(=O)(=O)c1cccs1`, the activation was -0.6%.
Regarding `O=C(NC(C(=O)NCCN1CCOCC1)C12CC3CC(CC(C3)C1)C2)C1CCCCC1` (centres undefined), the activation is 2.26%.
Consider `CCNCCC(=O)N1c2ccccc2Sc2ccc(NC(=O)OCC)cc21`, for which the activation is 12.7%.
With `COc1ccc(CCNc2nc(-c3cccc(NC(C)=O)c3)cs2)cc1OC` the figure was 59% (active).
With `C=CCOc1c(Br)cc(/C=N\n2nnnc2N)cc1OC` the figure was 115% (active).
With `O=C(OCc1ccc(Br)cc1)c1cccc(-c2nnc(-c3ccccc3)o2)c1`, the activation was 11.6%.
As for `N#C/C(=C(/O)COc1cccc2ccccc12)c1nc2ccccc2[nH]1`, the activation is 93.7% (active).
With `CC1=C(C(=O)OCc2ccccc2)C(c2ccco2)n2ncnc2N1` (centres undefined), the activation is 1.22%.
As for `CCC1=C/C(=C\c2ccc3c(c2)OCO3)C(=O)S1`, the activation is 1.47%.
With `COc1ccc(C2CC(c3cccs3)=NN2c2ccccc2)cc1` (centres undefined), the activation was 3.12%.
With `COc1ccc2nc(Nc3nc(-c4cc5ccccc5oc4=O)cs3)sc2c1` the figure was 56.3% (active); with `CN1C(=O)/C(=C\c2ccc(-c3ccccc3)o2)SC1=S`, 6.56%; with `COc1cc(OC)c(NS(=O)(=O)c2cn(C)cn2)cc1Cl`, -0.48%.
With `Cc1ccc(C(=O)NNC(=O)c2cc3cc4ccccc4nc3s2)cc1` the figure was 64% (active); with `CCCn1cc(S(=O)(=O)c2ccc(C)cc2)c(=O)c2cc(OCC)ccc21`, -2.12%; with `CCN(CC)S(=O)(=O)c1ccc(N2CCCC2)c(NC(=O)c2ccc([N+](=O)[O-])o2)c1`, 0.5%.
As to `NC(=O)N/N=C\c1cccs1`, the activation was -0.87%.
Consider `O=C(Nc1cc(S(=O)(=O)N2CCCCC2)ccc1Cl)C1COc2ccccc2O1` (centres undefined), for which the activation is 0.26%.
With `CC1(C)Oc2ccc(C(=O)N3CCOCC3)cc2N(CC(=O)Nc2ccccc2)C1=O` the figure was 1.48%.
With `NS(=O)(=O)c1ccc(NC(=S)NC(=O)c2cccnc2)cc1` the figure was 56.7% (active).
`CCn1c2ccccc2c2cc(NC(=O)CNC)ccc21`: the activation is 44.7%.
`CCCCn1c(N)c(N(CCOC)C(=O)CSCC(=O)Nc2cccc(C)c2)c(=O)[nH]c1=O`: the activation was 1.66%.
With `CC(=O)c1nn(-c2cccc(C(F)(F)F)c2)c(=O)[nH]c1=O` the figure was 0.72%; with `Brc1ccccc1C1N=C(c2ccccc2)NO1` (centres undefined), 50.1% (active).
With `Cc1occc1C(=O)Nc1cccc(S(=O)(=O)N2CCOCC2)c1` the figure was 3.12%; with `OC(COCCC12CC3CC(CC(C3)C1)C2)CN1CCCCC1` (centres undefined), 0.68%.
Regarding `COc1ccccc1NC(=O)c1cc(Cl)nc2ccccc12`, the activation was 48.5% (active).
`CCOC(=O)c1ccc(NC(=O)c2cc(=O)[nH]c3ccccc23)cc1`: the activation was -0.98%.
With `CCC(=O)Nc1nc2ccccc2n1Cc1ccccc1C` the figure was 2.17%; with `C=CCSc1nsc(NC(=O)Nc2cccc(C(C)=O)c2)n1`, 41.3%.
With `Cc1cccc(N=Nc2c(C)[nH]n(-c3ccccc3)c2=O)c1` the figure was 40%; with `Cc1ccc(NC(=O)CSCC(=O)Nc2sccc2C#N)cc1`, 25.5%; with `CC1Cc2ccccc2N1C(=O)CSc1nnc(C2CC2)n1C` (centres undefined), 93% (active).
With `O=C(CSc1cccc2cccnc12)N/N=C/c1cccnc1` the figure was 150% (active); with `COc1ccccc1NC(=O)c1ccc(C)s1`, 26.2%.
As to `Cc1nc(Cl)c2oc3ccccc3c2n1`, the activation is 4.72%.
With `COc1ccccc1/C=C/C1=NC(=C\N(C)C)/C(=O)O1` the figure was 57.2% (active).
For the compound `C[C@@H]1CN([C@H](C)CO)C(=O)c2cc(NC(=O)NC3CCCCC3)ccc2O[C@H]1CN(C)S(C)(=O)=O`, the activation is -0.98%.
With `COC(=O)c1ccccc1NC(=O)CSc1nnnn1C` the figure was 3.56%.
As to `Fc1ccc(/C=N/Nc2nc(-c3cccnc3)nc3ccccc23)cc1`, the activation was 69.7% (active).
With `FC(F)(F)c1ccc2c3n(nc2c1)CCN=C3c1ccc(Cl)cc1` the figure was 73.6% (active); with `CCOc1ccc(C2=CC(c3ccccc3)n3ncnc3N2)cc1` (centres undefined), -3.83%.
Consider `COc1ccc(CCN(C(=O)COc2ccccc2)c2nc(-c3ccccc3)cs2)cc1OC`, for which the activation is 23.4%.
With `Cc1noc(C)c1CSCC(=O)Nc1ccc(Br)cc1Cl` the figure was -1.92%; with `O=C(c1c(F)cccc1F)N1CCN(c2ncc(Br)cn2)CC1`, 1.98%.
Consider `Cc1ccnc(NC(=O)c2ccc(Cl)c([N+](=O)[O-])c2)c1`, for which the activation is 104% (active).
Consider `CCNC(=O)c1sccc1-n1cccc1`, for which the activation was 0.75%.
With `COc1ccc(CCc2nc(-c3cccs3)no2)cc1` the figure was 1.87%; with `N#C/C(=C\c1cccnc1)C(=O)Nc1ccc(SC(F)F)cc1`, 3.63%.
With `O=C(COc1ccccc1)Nc1ccc(C(=O)N2CCCC2)cc1` the figure was -2.51%.
With `Cc1cc(S(=O)(=O)Nc2ccc(C(=O)NCC(c3ccco3)N3CCCC3)cc2)ccc1F` (centres undefined) the figure was 2.37%.
As to `O=S(=O)(Nc1cc(S(=O)(=O)N2CCOCC2)ccc1N1CCCC1)c1cccs1`, the activation is 1.52%.
With `O=S(=O)(NCCSc1ccccn1)c1ccc(Cl)cc1` the figure was 0.03%.
For `COc1ccc(N(C(=O)CNC(=O)c2ccco2)C(C(=O)NCC2CCCO2)c2ccccc2)cc1Cl` (centres undefined), the activation was -0.46%.
